Data from the supplement of paper PMC10849652.
Of roughly 8,800 targets only a part is listed; those with a hit were picked by preference. About 0.5% of all pairs of compound and target were hits.

Columns and labels:
Assay in all cases: log2 fold change, soluble protein after heating vs DMSO (PISA); higher = thermal stabilisation; K562 lysate, 10 uM; active = over 0.2 and 3.5 SD of the protein, either way, in both replicates (recomputed)
ibrutinib = compound: C=CC(=O)N1CCC[C@@H](n2nc(-c3ccc(Oc4ccccc4)cc3)c3c(N)ncnc32)C1 [ibrutinib]
Outline: (§1)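 Log-two fold change in thermal stability relative to solvent controls is reported from duplicates. For each sample, crude K562 extract from dounce-homogenised pellets in PBS pH 7.4 with 1 mM MgCl2, at 1 mg/mL protein, was treated with 10 μM compound for 30 min. Aliquots heated for 3 min across 48°C-58°C were pooled, brought to 0.5% NP-40 at 4°C and cleared at 21,000xg for 90 min. The supernatant was quantified by TMTpro 16plex LC-MS/MS with channel sums equalised.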

[1] = compound: CC(=O)c1cnc2ccc(-c3cc(Cl)c(O)c(Cl)c3)nc2c1N[C@H]1CC[C@H](CN(C)C)CC1
Outline: as §1

ralimetinib = compound: CC(C)(C)Cn1c(N)nc2ccc(-c3[nH]c(C(C)(C)C)nc3-c3ccc(F)cc3)nc21 [ralimetinib]
Outline: as §1

[2] = compound: CC(C)(O)CC(=O)NCCn1ccc2ncnc(Nc3ccc(Oc4cccc(C(F)(F)F)c4)c(Cl)c3)c21
Outline: as §1

[3] = compound: CC(C)C1=C2N=C(C=C(N2N=C1)NCC3=CC=CC=C3)NCCCCCCN
Outline: as §1

[4] = compound: CC1=C(C(CC(=O)N1)C2=CC=C(C=C2)C(F)(F)F)C(=O)NC3=C(C=C4C(=C3)C=NN4)F
Outline: as §1

[5] = compound: CC1=C(C2=C(C=C1)C(=O)C3=CC=CC=C3N2CCCN)C
Outline: as §1

[6] = compound: CC1=C(C=C(C=C1)NC(=O)C2=CC(=CC=C2)C(C)(C)C#N)NC3=CC4=C(C=C3)N=CN(C4=O)C
Outline: as §1

[7] = compound: CC1=C(C=C(C=C1)NC(=O)C2=CC(=CC=C2)N(C)C)NC(=O)C3=CC=C(C=C3)O
Outline: as §1

[8] = compound: CC1=CC=C(C=C1)SC2=C3C=C(SC3=CN=C2)C(=O)N
Outline: as §1

vemurafenib = compound: CCCS(=O)(=O)Nc1ccc(F)c(C(=O)c2c[nH]c3ncc(-c4ccc(Cl)cc4)cc23)c1F [vemurafenib]
Outline: as §1

[9] = compound: CCCS(=O)(=O)Nc1ccc(F)c(C(=O)c2c[nH]c3ncc(Cl)cc23)c1F
Outline: as §1

barasertib = compound: CCN(CCCOc1ccc2c(Nc3cc(CC(=O)Nc4cccc(F)c4)[nH]n3)ncnc2c1)CCOP(=O)(O)O [barasertib]
Outline: as §1

[10] = compound: CC[C@@H]1C(=O)N(C)c2cnc(Nc3ccc(C(=O)NC4CCN(C)CC4)cc3OC)nc2N1C1CCCC1
Outline: as §1

volasertib = compound: CC[C@@H]1C(=O)N(C)c2cnc(Nc3ccc(C(=O)N[C@H]4CC[C@H](N5CCN(CC6CC6)CC5)CC4)cc3OC)nc2N1C(C)C [volasertib]
Outline: as §1

[11] = compound: CCn1c(C(=O)N(C2CC2)C2CC2)cc2c3c(ncn3C)c(Nc3cc(C)n(C)n3)nc21
Outline: as §1

[12] = compound: CCn1cc(-c2ccnc3[nH]c(-c4cccc(CN(C)C)c4)cc23)c(-c2ccc(NC(=O)N(C)C)cc2)n1
Outline: as §1

[13] = compound: CN1CCC(CNc2ccc3ncc(-c4cccc(OC(F)(F)F)c4)n3n2)CC1
Outline: as §1

saracatinib = compound: CN1CCN(CCOc2cc(OC3CCOCC3)c3c(Nc4c(Cl)ccc5c4OCO5)ncnc3c2)CC1 [saracatinib]
Outline: as §1

sotrastaurin = compound: CN1CCN(c2nc(C3=C(c4c[nH]c5ccccc45)C(=O)NC3=O)c3ccccc3n2)CC1 [sotrastaurin]
Outline: as §1

Measured: log2 fold change

MAPK9 (UniProt P45984)
active: [1] 0.234 | ralimetinib 0.366
inactive: ibrutinib -0.024 | [2] 0.002 | [3] -0.029 | [4] -0.038 | [5] -0.086 | [6] 0.103 | [7] -0.029 | [8] -0.015 | vemurafenib -0.016 | [9] -0.002 | barasertib -0.025 | [10] -0.063 | volasertib 0.006 | [11] -0.007 | [12] 0.084 | [13] -0.15 | saracatinib 0.002 | sotrastaurin -0.031

MAD2L2 (UniProt Q9UI95)
Sequence of UniProt Q9UI95 (Q9UI95 whole entry, looked up): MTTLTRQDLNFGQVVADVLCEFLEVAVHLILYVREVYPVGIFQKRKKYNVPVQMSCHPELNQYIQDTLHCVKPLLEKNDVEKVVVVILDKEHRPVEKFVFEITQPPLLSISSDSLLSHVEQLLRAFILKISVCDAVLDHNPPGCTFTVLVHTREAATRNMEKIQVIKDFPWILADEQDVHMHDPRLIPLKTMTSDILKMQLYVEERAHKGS
inactive: ibrutinib -0.015 | [1] -0.173 | ralimetinib 0.103 | [2] -0.08 | [3] -0.03 | [4] -0.001 | [5] -0.059 | [6] 0.053 | [7] -0.106 | [8] -0.132 | vemurafenib -0.028 | [9] 0.246 | barasertib 0.013 | [10] -0.065 | volasertib 0.044 | [11] 0.089 | [12] -0.036 | [13] -0.051 | saracatinib 0.079 | sotrastaurin -0.006

KIF2A isoform 4 (UniProt O00139)
inactive: ibrutinib 0.031 | [1] 0 | ralimetinib 0.017 | [2] 0.009 | [3] 0.002 | [4] -0.01 | [5] -0.002 | [6] -0.02 | [7] 0.032 | [8] 0.018 | vemurafenib -0.006 | [9] 0 | barasertib -0.014 | [10] -0.117 | volasertib -0.032 | [11] 0.042 | [12] -0.013 | [13] 0.009 | saracatinib 0.021 | sotrastaurin 0.023

MACROD1 (UniProt Q9BQ69)
inactive: ibrutinib 0 | [1] 0.015 | ralimetinib 0.098 | [2] -0.024 | [3] -0.008 | [4] 0.022 | [5] 0.017 | [6] -0.101 | [7] 0.064 | [8] 0.065 | vemurafenib 0.016 | [9] 0.043 | barasertib -0.002 | [10] 0.033 | volasertib -0.015 | [11] -0.012 | [12] -0.043 | [13] -0.014 | saracatinib 0.008 | sotrastaurin 0.002

MAP2K7 isoform 4 (UniProt O14733)
Sequence of UniProt O14733 (O14733 whole entry, looked up): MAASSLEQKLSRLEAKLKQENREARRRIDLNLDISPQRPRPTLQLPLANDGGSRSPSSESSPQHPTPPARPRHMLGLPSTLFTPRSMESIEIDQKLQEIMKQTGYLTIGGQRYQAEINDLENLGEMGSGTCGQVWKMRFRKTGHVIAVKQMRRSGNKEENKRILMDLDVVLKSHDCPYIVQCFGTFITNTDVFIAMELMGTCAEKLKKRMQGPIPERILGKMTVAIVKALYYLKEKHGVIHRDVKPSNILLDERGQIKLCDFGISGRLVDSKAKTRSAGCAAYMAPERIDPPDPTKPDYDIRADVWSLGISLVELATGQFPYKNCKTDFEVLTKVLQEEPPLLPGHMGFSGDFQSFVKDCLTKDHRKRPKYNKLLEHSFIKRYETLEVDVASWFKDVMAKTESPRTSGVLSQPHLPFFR
inactive: [1] 0.288 | ralimetinib 0.028 | [2] 0.028 | [3] -0.071 | [4] -0.029 | [5] 0.011 | [6] -0.004 | [7] -0.002 | [8] 0.018 | vemurafenib 0.073 | [9] 0.087 | barasertib -0.02 | [10] 0.016 | volasertib -0.04 | [11] 0.042 | [12] 0.004 | [13] -0.02 | saracatinib 0.032 | sotrastaurin 0.02
active: ibrutinib 1.44

LBR (UniProt Q14739)
Sequence of UniProt Q14739 (Q14739 whole entry, looked up): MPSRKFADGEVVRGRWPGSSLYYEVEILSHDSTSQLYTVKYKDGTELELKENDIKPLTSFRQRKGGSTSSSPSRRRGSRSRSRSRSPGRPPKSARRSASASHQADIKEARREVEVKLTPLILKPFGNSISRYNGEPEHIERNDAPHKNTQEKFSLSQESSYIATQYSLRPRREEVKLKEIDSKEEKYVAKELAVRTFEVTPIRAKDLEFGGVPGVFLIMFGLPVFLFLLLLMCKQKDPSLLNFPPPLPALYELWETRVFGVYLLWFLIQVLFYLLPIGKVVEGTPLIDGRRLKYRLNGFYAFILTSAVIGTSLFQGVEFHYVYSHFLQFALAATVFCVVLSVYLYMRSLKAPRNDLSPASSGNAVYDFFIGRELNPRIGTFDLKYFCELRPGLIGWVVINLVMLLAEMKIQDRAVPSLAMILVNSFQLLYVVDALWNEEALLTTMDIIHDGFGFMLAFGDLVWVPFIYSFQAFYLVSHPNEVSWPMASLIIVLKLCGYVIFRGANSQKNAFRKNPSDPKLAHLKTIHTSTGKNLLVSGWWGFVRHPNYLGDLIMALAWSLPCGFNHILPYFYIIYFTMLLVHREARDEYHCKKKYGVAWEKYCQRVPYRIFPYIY
inactive: ibrutinib 0.034 | [1] -0.01 | ralimetinib 0.019 | [2] -0.121 | [3] -0.029 | [4] 0.018 | [5] 0.065 | [6] -0.089 | [7] -0.026 | [8] -0.036 | vemurafenib 0.012 | [9] 0.008 | barasertib 0.041 | [10] 0.014 | volasertib 0.156 | [11] 0.052 | [12] 0.117 | [13] -0.22 | saracatinib 0.064 | sotrastaurin 0.048

MOCS1 isoform 8 (UniProt Q9NZB8)
Sequence of UniProt Q9NZB8 (Q9NZB8 whole entry, looked up): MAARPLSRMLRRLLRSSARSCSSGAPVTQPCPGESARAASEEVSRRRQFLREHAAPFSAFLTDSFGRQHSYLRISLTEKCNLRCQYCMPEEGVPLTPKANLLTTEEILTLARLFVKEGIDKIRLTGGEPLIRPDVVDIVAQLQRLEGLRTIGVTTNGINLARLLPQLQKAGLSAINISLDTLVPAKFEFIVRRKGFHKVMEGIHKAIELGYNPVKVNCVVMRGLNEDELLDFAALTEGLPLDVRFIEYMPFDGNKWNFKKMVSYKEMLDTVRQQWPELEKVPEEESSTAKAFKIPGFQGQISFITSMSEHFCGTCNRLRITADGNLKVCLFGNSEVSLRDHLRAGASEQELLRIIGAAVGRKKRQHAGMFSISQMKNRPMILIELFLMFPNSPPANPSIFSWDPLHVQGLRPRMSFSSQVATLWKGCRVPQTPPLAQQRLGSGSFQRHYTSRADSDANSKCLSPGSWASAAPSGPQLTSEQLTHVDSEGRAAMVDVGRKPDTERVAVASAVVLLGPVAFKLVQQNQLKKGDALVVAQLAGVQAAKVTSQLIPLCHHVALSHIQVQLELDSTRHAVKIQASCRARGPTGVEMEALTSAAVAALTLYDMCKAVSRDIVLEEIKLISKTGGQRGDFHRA
inactive: ibrutinib 0.186 | [1] 0.08 | ralimetinib -0.066 | [2] 0.035 | [3] 0.049 | [4] -0.005 | [5] -0.003 | [6] 0.069 | [7] -0.026 | [8] -0.002 | vemurafenib 0.063 | [9] 0.022 | barasertib 0.166 | [10] -0.043 | volasertib -0.004 | [11] -0.015 | [12] -0.063 | [13] -0.013 | saracatinib 0.006 | sotrastaurin -0.018

MLXIP (UniProt Q9HAP2)
Sequence of UniProt Q9HAP2 (Q9HAP2 whole entry, looked up): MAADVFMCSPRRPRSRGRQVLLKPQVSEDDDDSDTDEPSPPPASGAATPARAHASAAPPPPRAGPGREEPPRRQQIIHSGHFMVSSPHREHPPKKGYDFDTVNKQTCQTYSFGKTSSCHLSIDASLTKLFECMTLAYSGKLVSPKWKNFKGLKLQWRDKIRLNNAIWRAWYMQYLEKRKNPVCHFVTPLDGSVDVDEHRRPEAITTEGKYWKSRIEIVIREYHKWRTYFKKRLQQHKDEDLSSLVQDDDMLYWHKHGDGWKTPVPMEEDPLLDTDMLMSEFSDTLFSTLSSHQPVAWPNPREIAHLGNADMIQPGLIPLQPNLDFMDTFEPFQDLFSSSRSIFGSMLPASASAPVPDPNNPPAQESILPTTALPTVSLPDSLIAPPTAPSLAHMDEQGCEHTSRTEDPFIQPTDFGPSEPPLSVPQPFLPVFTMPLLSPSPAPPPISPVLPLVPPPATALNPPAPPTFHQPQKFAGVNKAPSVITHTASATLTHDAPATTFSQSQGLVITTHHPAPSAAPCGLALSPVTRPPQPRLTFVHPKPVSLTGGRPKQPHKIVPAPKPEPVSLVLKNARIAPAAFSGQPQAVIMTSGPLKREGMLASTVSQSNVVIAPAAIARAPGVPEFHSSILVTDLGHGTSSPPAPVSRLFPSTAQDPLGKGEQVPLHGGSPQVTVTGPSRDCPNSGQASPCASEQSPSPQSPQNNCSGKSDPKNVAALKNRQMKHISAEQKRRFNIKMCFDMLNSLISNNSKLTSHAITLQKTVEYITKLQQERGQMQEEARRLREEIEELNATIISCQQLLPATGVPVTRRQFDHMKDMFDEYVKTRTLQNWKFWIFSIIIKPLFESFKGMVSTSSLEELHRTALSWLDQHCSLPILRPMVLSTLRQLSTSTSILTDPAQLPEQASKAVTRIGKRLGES
inactive: ibrutinib 0.045 | [1] 0.007 | ralimetinib -0.006 | [2] -0.035 | [3] 0.028 | [4] -0.033 | [5] -0.015 | [6] -0.015 | [7] -0.011 | [8] -0.015 | vemurafenib 0.004 | [9] 0.013 | barasertib 0.019 | [10] -0.032 | volasertib -0.041 | [11] 0.028 | [12] -0.045 | [13] 0.093 | saracatinib 0 | sotrastaurin 0.008

KLC1 isoform 6 (UniProt Q07866)
Sequence of UniProt Q07866 (Q07866 whole entry, looked up): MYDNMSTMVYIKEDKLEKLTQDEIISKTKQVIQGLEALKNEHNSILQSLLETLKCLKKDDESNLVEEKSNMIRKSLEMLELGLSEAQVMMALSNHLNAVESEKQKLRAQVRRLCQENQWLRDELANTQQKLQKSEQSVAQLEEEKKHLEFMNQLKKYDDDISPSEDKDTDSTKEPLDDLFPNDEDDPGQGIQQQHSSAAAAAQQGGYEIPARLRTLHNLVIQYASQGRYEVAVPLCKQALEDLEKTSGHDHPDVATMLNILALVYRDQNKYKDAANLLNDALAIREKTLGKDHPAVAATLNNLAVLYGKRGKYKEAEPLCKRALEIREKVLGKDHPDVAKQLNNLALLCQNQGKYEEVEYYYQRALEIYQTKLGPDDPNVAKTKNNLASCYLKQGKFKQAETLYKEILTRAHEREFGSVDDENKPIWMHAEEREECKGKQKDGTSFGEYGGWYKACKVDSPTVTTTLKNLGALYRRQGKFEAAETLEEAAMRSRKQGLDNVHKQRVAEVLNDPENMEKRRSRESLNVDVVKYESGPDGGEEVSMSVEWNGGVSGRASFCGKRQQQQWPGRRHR
inactive: ibrutinib -0.022 | [1] -0.012 | ralimetinib 0.019 | [2] 0.005 | [3] 0.002 | [4] -0.01 | [5] 0.012 | [6] 0.028 | [7] -0.002 | [8] -0.017 | vemurafenib 0.003 | [9] 0.004 | barasertib -0.002 | [10] 0.012 | volasertib -0.04 | [11] 0 | [12] 0.019 | [13] -0.063 | saracatinib 0.015 | sotrastaurin -0.011

LAGE3 (UniProt Q14657)
Sequence of UniProt Q14657 (Q14657 whole entry, looked up): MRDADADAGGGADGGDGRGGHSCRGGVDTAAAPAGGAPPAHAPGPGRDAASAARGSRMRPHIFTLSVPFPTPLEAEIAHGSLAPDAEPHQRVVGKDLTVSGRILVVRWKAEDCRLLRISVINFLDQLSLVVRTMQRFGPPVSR
inactive: ibrutinib 0.047 | [1] 0.002 | ralimetinib 0.012 | [2] 0 | [3] -0.004 | [4] -0.147 | [5] -0.098 | [6] -0.002 | [7] 0.031 | [8] 0.046 | vemurafenib 0.016 | [9] 0.004 | barasertib 0.128 | [10] -0.032 | volasertib 0.005 | [11] 0.058 | [12] -0.024 | [13] -0.003 | saracatinib 0.019 | sotrastaurin -0.024

MED8 isoform 2 (UniProt Q96G25)
Sequence of UniProt Q96G25 (Q96G25 whole entry, looked up): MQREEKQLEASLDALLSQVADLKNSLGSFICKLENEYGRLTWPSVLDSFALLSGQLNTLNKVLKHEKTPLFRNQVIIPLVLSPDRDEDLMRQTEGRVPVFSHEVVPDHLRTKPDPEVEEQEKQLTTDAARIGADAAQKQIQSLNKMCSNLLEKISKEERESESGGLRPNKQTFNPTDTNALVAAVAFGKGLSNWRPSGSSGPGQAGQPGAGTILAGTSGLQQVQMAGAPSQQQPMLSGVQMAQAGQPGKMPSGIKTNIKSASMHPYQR
inactive: ibrutinib 0.109 | [1] 0.024 | ralimetinib 0.012 | [2] 0.036 | [3] 0.006 | [4] -0.03 | [5] -0.001 | [6] -0.005 | [7] -0.05 | [8] -0.058 | vemurafenib -0.022 | [9] 0.018 | barasertib 0.081 | [10] -0.051 | volasertib -0.003 | [11] 0.013 | [12] 0.214 | [13] -0.092 | saracatinib -0.002 | sotrastaurin 0.091

MAPKAPK2 (UniProt P49137)
active: [1] 0.385
inactive: ibrutinib 0.05 | ralimetinib -0.011 | [2] 0.016 | [3] -0.046 | [4] 0.003 | [5] 0.002 | [6] -0.056 | [7] 0.026 | [8] 0 | vemurafenib 0.011 | [9] -0.043 | barasertib 0 | [10] -0.015 | volasertib -0.032 | [11] 0.009 | [12] -0.032 | [13] 0.002 | saracatinib -0.037 | sotrastaurin -0.015

KRR1 (UniProt Q13601)
inactive: ibrutinib 0.037 | [1] 0.009 | ralimetinib 0.035 | [2] 0.042 | [3] -0.04 | [4] 0.041 | [5] -0.032 | [6] 0.144 | [7] 0.093 | [8] -0.027 | vemurafenib 0.057 | [9] 0.01 | barasertib 0.026 | [10] 0.065 | volasertib -0.015 | [11] 0.023 | [12] -0.006 | [13] -0.026 | saracatinib 0.003 | sotrastaurin -0.021

KMT2A isoform 3 (UniProt Q03164)
inactive: ibrutinib -0.054 | [1] 0.005 | ralimetinib -0.008 | [2] -0.117 | [3] 0.019 | [4] -0.114 | [5] -0.047 | [6] -0.046 | [7] 0.025 | [8] 0 | vemurafenib 0.044 | [9] -0.033 | barasertib 0.042 | [10] -0.035 | volasertib -0.054 | [11] -0.058 | [12] -0.093 | [13] -0.01 | saracatinib -0.069 | sotrastaurin 0.034

KIF22 (UniProt Q14807)
inactive: ibrutinib 0.012 | [1] -0.02 | ralimetinib 0.006 | [2] -0.27 | [3] 0.028 | [4] 0.016 | [5] -0.142 | [6] 0.143 | [7] -0.027 | [8] -0.117 | vemurafenib -0.043 | [9] -0.049 | barasertib 0.009 | [10] 0.088 | volasertib 0.075 | [11] -0.189 | [12] -0.157 | [13] 0.308 | saracatinib 0.036 | sotrastaurin -0.084

MAP4 (UniProt P27816)
Sequence of UniProt P27816 (P27816 whole entry, looked up): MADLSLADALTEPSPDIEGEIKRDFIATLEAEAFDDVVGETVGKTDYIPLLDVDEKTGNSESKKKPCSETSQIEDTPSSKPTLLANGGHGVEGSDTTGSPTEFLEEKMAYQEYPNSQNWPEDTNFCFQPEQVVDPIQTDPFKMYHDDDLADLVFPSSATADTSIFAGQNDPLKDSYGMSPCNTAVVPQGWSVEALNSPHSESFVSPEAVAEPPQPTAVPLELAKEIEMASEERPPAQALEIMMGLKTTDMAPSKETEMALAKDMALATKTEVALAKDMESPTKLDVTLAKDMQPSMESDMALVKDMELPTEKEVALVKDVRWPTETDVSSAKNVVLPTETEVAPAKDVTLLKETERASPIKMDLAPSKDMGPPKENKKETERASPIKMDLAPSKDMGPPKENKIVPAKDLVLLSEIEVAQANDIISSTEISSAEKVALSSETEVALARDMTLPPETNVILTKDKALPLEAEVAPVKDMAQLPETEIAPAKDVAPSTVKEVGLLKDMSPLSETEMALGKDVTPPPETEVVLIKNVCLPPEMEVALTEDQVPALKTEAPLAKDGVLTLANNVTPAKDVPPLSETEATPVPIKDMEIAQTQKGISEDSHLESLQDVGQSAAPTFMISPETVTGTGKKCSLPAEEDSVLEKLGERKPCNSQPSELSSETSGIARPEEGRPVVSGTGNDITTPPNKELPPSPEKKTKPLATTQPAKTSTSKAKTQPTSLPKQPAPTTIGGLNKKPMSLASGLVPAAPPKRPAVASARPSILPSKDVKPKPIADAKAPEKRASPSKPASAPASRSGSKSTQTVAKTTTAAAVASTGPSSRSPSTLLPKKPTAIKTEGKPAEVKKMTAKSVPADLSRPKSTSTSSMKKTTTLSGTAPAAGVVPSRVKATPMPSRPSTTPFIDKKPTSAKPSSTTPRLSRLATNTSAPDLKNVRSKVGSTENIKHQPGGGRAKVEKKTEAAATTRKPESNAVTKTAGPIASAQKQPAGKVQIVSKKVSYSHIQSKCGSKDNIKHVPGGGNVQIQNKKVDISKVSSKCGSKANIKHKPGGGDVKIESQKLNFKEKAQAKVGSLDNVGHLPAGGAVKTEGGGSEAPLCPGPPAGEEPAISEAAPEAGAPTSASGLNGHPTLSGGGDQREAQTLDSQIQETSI
inactive: ibrutinib 0.002 | [1] -0.005 | ralimetinib -0.016 | [2] -0.002 | [3] 0.016 | [4] -0.023 | [5] -0.016 | [6] 0.006 | [7] -0.001 | [8] -0.008 | vemurafenib 0.01 | [9] -0.017 | barasertib -0.016 | [10] 0.064 | volasertib 0.033 | [11] -0.022 | [12] -0.042 | [13] 0.036 | saracatinib -0.009 | sotrastaurin -0.027
